In PubChem BioAssay (NCI):
Values joined by “and” are separate entries in the source; they are usually repeats but may differ in a detail not shown here. Identical values can stand only once. Compounds without any hit were thinned out: in the full panel of roughly 79,000, 15% have a hit. Some structures have more than one record in an assay (separate samples or runs), and their calls can disagree. Active and inactive are the calls of the source. Rule as the data show it: active = growth inhibition above about 70%; inactive = the rest. Where a SMILES comes first, the peptide text is derived from it. [ ]: non-standard residue; d: D form. ξ: configuration not given here. ξI = CCC(C)C(N)C(=O)O

Legend:
[1] = NCI Yeast Anticancer Drug Screen. Data for the rad50 strain (AID 155);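 also: 0% = growth of vehicle-only cultures of the same strain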; settings: S. cerevisiae rad50 strain growth inhibition, stronger effect = higher value
How it was run: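 Readout: growth inhibition relative to vehicle-treated cultures. Compound exposure was carried out in a genetically defined yeast strain deficient in DNA damage repair.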

[2] = NCI Yeast Anticancer Drug Screen. Data for the sgs1 mgt1 strain (AID 161);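 also: 0% = growth of cultures given vehicle only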; settings: S. cerevisiae sgs1 mgt1 strain, stronger effect = higher value
How it was run: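 Genetically altered yeast, compound exposure, growth inhibition relative to vehicle.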

[3] = NCI Yeast Anticancer Drug Screen. Data for the cln2 rad14 strain (AID 165);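 also: 0% = growth equal to vehicle treated cultures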; settings: S. cerevisiae cln2 rad14 strain, stronger effect = higher value
How it was run: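 Test compounds were added to cln2 rad14 yeast cultures; inhibition of growth was then determined by comparison with vehicle treatment.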

[4] = NCI Yeast Anticancer Drug Screen. Data for the bub3 strain (AID 167); settings: S. cerevisiae bub3 mutant strain, stronger effect = higher value
How it was run: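 Readout: yeast growth inhibition, expressed relative to vehicle-only wells. The test organism is a mutant strain from a panel with lesions in DNA repair or checkpoint genes.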

[5] = NCI Yeast Anticancer Drug Screen. Data for the mlh1 rad18 strain (AID 175); settings: S. cerevisiae mlh1 rad18 strain growth inhibition, stronger effect = higher value
How it was run: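 Inhibition values reflect reduced growth of mutant yeast versus vehicle-treated controls following compound exposure; the mutations affect DNA damage repair.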

[6] = NCI Yeast Anticancer Drug Screen. Data for the mec2-1 strain (AID 157); settings: S. cerevisiae mec2-1 strain, stronger effect = higher value
How it was run: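 Each compound was tested on mec2-1 yeast, a strain altered in DNA damage repair or cell cycle control. Growth inhibition is reported relative to vehicle.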

[7] = at 5.0 µM (retest, dose inferred, filed as 0.5)
[8] = at 50.0 µM (retest, dose inferred, filed as 5.0)

SMILES | growth inhibition [1, 7] | growth inhibition [1, 8] | growth inhibition ([1]; at 50.0 µM) | growth inhibition [2, 7] | growth inhibition [2, 8] | growth inhibition ([2]; at 50.0 µM) | growth inhibition [3, 7] | growth inhibition [3, 8] | growth inhibition ([3]; at 50.0 µM) | growth inhibition [4, 7] | growth inhibition [4, 8] | growth inhibition ([4]; at 50.0 µM) | growth inhibition [5, 7] | growth inhibition [5, 8] | growth inhibition ([5]; at 50.0 µM) | growth inhibition ([6]; at 50.0 µM) | growth inhibition [6, 7] | growth inhibition [6, 8]
S=c1nc[nH]c2[nH]ccc12 | -3% (inactive) | -4% (inactive) | 10.1% (inactive) | 0% (inactive) | -2% (inactive) | -2.35% (inactive) | -2% (inactive) | -7% (inactive) | 48% (inactive) | -1% (inactive) | -6% (inactive) | -5.4% (inactive) | -1% (inactive) | 0% (inactive) | 2.8% (inactive) | – | – | –
CCC(C)C(NC(=O)CN)C(=O)O (stereo not given) (H-Gly-[ξI]-OH) | – | – | 6.95% (inactive) [middle of 4 runs] | – | – | – | – | – | – | – | – | – | – | – | -17.8% (inactive) [middle of 4 runs] | -3% (inactive) [middle of 4 runs] | – | –
CC1(C)N(OC2CCCCO2)C(c2ccccc2)C(c2ccccc2)=[N+]1[O-] (stereo not given) | 18% (inactive) | 24% (inactive) | 34% (inactive) | 18% (inactive) | 18% (inactive) | -13.7% (inactive) | 17% (inactive) | 27% (inactive) | 7.4% (inactive) | 19% (inactive) | 25% (inactive) | -23% (inactive) | 21% (inactive) | 24% (inactive) | -6.55% (inactive) | – | – | –
NC(CC(=O)O)C(=O)O (stereo not given) | – | – | – | -3% (inactive) | 0% (inactive) | -30.9% (inactive) and 98% (active) and -5.9% (inactive) | 4% (inactive) | -7% (inactive) | -7.75% (inactive) and 99.3% (active) and 16.6% (inactive) | 5% (inactive) | 0% (inactive) | -10.1% (inactive) and 99.6% (active) and -3.75% (inactive) | -3% (inactive) | 4% (inactive) | -14.1% (inactive) and 99.5% (active) and 21.2% (inactive) | -7.85% (inactive) and 99.6% (active) and 9.7% (inactive) | -10% (inactive) | -3% (inactive)
NCCCC(=O)O | – | – | -5.85% (inactive) [middle of 4 runs] | – | – | – | – | – | 6.95% (inactive) [middle of 4 runs] | – | – | -15.2% (inactive) [middle of 4 runs] | – | – | – | – | – | –
COc1cccc2c1C(=O)c1c(O)c3c(c(O)c1C2=O)C[C@@](O)(C(=O)CO)C[C@@H]3OC1CC(N)C(O)C(C)O1 (stereo not given in full) | – | – | – | 53% (inactive) and 15% (inactive) and 4% (inactive) | 99% (active) and 88% (active) and -2% (inactive) | 94.6% (active) and 88% (active) and 5% (inactive) | 25% (inactive) and 5% (inactive) and -23% (inactive) | 98% (active) and 49% (inactive) and 1% (inactive) | 90.5% (active) and 11.1% (inactive) and 91.5% (active) | 57% (inactive) and 2% (inactive) and 22% (inactive) | 98% (active) and 72% (active) and 17% (inactive) | 93.7% (active) and 88.8% (active) and -40.1% (inactive) | 69% (inactive) and 44% (inactive) and -8% (inactive) | 98% (active) and 84% (active) and -10% (inactive) | 92.8% (active) and 89.8% (active) and 46.3% (inactive) | 93.7% (active) and 52.2% (inactive) and -26% (inactive) | 41% (inactive) and 20% (inactive) and -6% (inactive) | 99% (active) and 82% (active) and -16% (inactive)
Fc1ccc2nc3ccccc3nc2c1 | – | – | – | – | – | – | -6% (inactive) | 10% (inactive) | 29.5% (inactive) | 5% (inactive) | 24% (inactive) | 42.5% (inactive) | 2% (inactive) | 27% (inactive) | 76.3% (active) | 49.2% (inactive) | 5% (inactive) | 27% (inactive)
Cc1cc2c(C(C)C)c(O)c(O)c(C=Nc3ccccc3S)c2c(O)c1-c1c(C)cc2c(C(C)C)c(O)c(O)c(C=Nc3ccccc3S)c2c1O | – | – | – | -4% (inactive) | 4% (inactive) | 57.3% (inactive) | -9% (inactive) | 16% (inactive) | 44.6% (inactive) | -8% (inactive) | 45% (inactive) | 39.5% (inactive) | -5% (inactive) | 66% (inactive) | 53.5% (inactive) | – | – | –
COc1cc2c(cc1O)CC[n+]1cc3c(OC)c(OC)ccc3cc1-2 | – | – | -56% (inactive) and 3.1% (inactive) and -3% (inactive) | – | – | -20.8% (inactive) and 0.8% (inactive) and 20.3% (inactive) | – | – | 9.65% (inactive) and 5.15% (inactive) and -13.2% (inactive) | – | – | -15.4% (inactive) and -3.15% (inactive) and 15.6% (inactive) | – | – | -11.1% (inactive) and -69.1% (inactive) and 0% (inactive) | -20% (inactive) and -15.3% (inactive) and 0.25% (inactive) | – | –
CC(C)C(N)C(=O)NC(C(=O)NC(C(=O)O)C(C)C)C(C)C (stereo not given) | – | – | -1.6% (inactive) [middle of 6 runs] | – | – | 3.35% (inactive) [middle of 6 runs] | – | – | – | – | – | 6.2% (inactive) [middle of 6 runs] | – | – | – | 6.8% (inactive) [middle of 6 runs] | – | –
c1cc2c3c(cccc3c1)-c1cnccc1-2 | 31% (inactive) | 54% (inactive) | 91.1% (active) | -6% (inactive) | 97% (active) | 92.9% (active) | 48% (inactive) | 97% (active) | 90.8% (active) | 16% (inactive) | 98% (active) | 92.3% (active) | 35% (inactive) | 73% (active) | 91.8% (active) | – | – | –
O=C(OC1COC(OC(=O)c2ccccc2)C(OC(=O)c2ccccc2)C1OC(=O)c1ccccc1)c1ccccc1 (stereo not given) | – | – | 20.4% (inactive) [middle of 4 runs] | – | – | 9.5% (inactive) [middle of 4 runs] | – | – | -21.6% (inactive) [middle of 4 runs] | – | – | – | – | – | -4.1% (inactive) [middle of 4 runs] | -7.1% (inactive) [middle of 4 runs] | – | –
COc1nc2nc(C(O)C(O)CO)cnc2c(=O)n1C (stereo not given) | – | – | -5.55% (inactive) [middle of 4 runs] | – | – | -5.2% (inactive) [middle of 4 runs] | – | – | – | – | – | 7.15% (inactive) [middle of 4 runs] | – | – | – | -6.55% (inactive) [middle of 4 runs] | – | –
Cc1ccc(S(=O)(=O)N/N=C2/C(=O)c3cccc4cccc2c34)cc1 | 6% (inactive) | 74% (active) | 64.5% (inactive) | 10% (inactive) | 76% (active) | 55.8% (inactive) | 2% (inactive) | 39% (inactive) | 30.5% (inactive) | 0% (inactive) | 55% (inactive) | 0.25% (inactive) | 33% (inactive) | 92% (active) | 24.8% (inactive) | – | – | –
OCC(O)C(O)C(O)C(O)C(/C=N/Nc1ccccc1)=N/Nc1ccccc1 (stereo not given) | -19% (inactive) | 91% (active) | – | -39% (inactive) | 30% (inactive) | – | 2% (inactive) | 82% (active) | – | -3% (inactive) | 54% (inactive) | – | 8% (inactive) | 86% (active) | – | – | -5% (inactive) | 61% (inactive)
COC1OC2COC(c3ccccc3)OC2C2OC12 (stereo not given) | – | – | -7.7% (inactive) [middle of 4 runs] | – | – | – | – | – | 3.15% (inactive) [middle of 4 runs] | – | – | -4.2% (inactive) [middle of 4 runs] | – | – | -12.8% (inactive) [middle of 4 runs] | -2.5% (inactive) [middle of 4 runs] | – | –
O=C(O)C1CC(O)CN1 (stereo not given) | – | – | 26.6% (inactive) and 12.2% (inactive) and -2.5% (inactive) | – | – | 31.4% (inactive) and 15.3% (inactive) and 1.95% (inactive) | – | – | -4.7% (inactive) and 4.45% (inactive) and -18.1% (inactive) | – | – | 23.1% (inactive) and 13.8% (inactive) and 2.75% (inactive) | – | – | 30.6% (inactive) and 13.9% (inactive) and 1.9% (inactive) | -9.75% (inactive) and 11.6% (inactive) and -22.9% (inactive) | – | –
NC(CSCc1ccccc1)C(=O)O (stereo not given) | – | – | – | – | – | – | – | – | – | – | – | -6% (inactive) [middle of 4 runs] | – | – | 0.9% (inactive) [middle of 4 runs] | – | – | –
COc1ccc(C2SC(N)=Nc3c2c(C)nn3C(=O)c2ccc(Cl)cc2)cc1OC (stereo not given) | – | – | – | -7% (inactive) | 0% (inactive) | 3.85% (inactive) | -21% (inactive) | 1% (inactive) | 64.5% (inactive) | -18% (inactive) | 15% (inactive) | 16.1% (inactive) | -8% (inactive) | -15% (inactive) | -26.6% (inactive) | 14.5% (inactive) | -10% (inactive) | -1% (inactive)
COc1cc2c3c(c1)SCCC(=O)N3CCN2 | 17% (inactive) | 17% (inactive) | 71.7% (active) | 15% (inactive) | 15% (inactive) | -22.6% (inactive) | -4% (inactive) | -4% (inactive) | 80.4% (active) | 0% (inactive) | 0% (inactive) | 73.3% (active) | 14% (inactive) | 14% (inactive) | 45.7% (inactive) | – | – | –
NNc1ccc2ccccc2c1 | – | – | – | 13% (inactive) | 57% (inactive) | 95.5% (active) and 26.1% (inactive) | 16% (inactive) | 30% (inactive) | 90.2% (active) and 29.1% (inactive) | 16% (inactive) | 77% (active) | 91.2% (active) and 21.1% (inactive) | 33% (inactive) | 91% (active) | 97.2% (active) and 25.7% (inactive) | 85.6% (active) and 2.95% (inactive) | 4% (inactive) | 56% (inactive)
O=[N+]([O-])c1c(Br)cc(Br)c2c1Nc1c(ccc(Cl)c1Cl)S2 | – | – | – | 13% (inactive) | 95% (active) | 96.4% (active) | 20% (inactive) | 93% (active) | 94.2% (active) | 28% (inactive) | 95% (active) | 94.8% (active) | 39% (inactive) | 95% (active) | 95.3% (active) | 96.7% (active) | 26% (inactive) | 95% (active)
COC1OCC(O)C(O)C1O (stereo not given) | – | – | -2.4% (inactive) [middle of 4 runs] | – | – | 1.2% (inactive) [middle of 4 runs] | – | – | -8.1% (inactive) [middle of 4 runs] | – | – | -0.95% (inactive) [middle of 4 runs] | – | – | -7.4% (inactive) [middle of 4 runs] | 8.15% (inactive) [middle of 4 runs] | – | –
